Assay outcomes (PubChem)
DT40 TDP1 no CPT – qHTS for Inhibitors of human tyrosyl-DNA phosphodiesterase 1 (TDP1): qHTS in cells in absence of CPT | DT40 Tdp1-/- hTDP1 cells, no CPT, ATP luminescence, 48 h | Potency, µM (top dose mostly 46.2 µM), without a hit: at the highest dose activity change, negative = growth inhibition, actives largely listed as inhibitors | 420,000 tested, 15% active | AID 686978, 2013; note: potency is the fitted concentration of half-maximal effect; % is set by controls: 0 for no effect and ±100 for the full control effect; nearly all actives have a fitted effect of over 55% in size
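Chicken DT40 Tdp1-/- cells complemented with human TDP1, screened without camptothecin (DMSO vehicle only), 400 cells/well. Compounds pin-transferred, cells incubated at 37 °C for at least 48 hr. Growth read as ATP-dependent luminescence (CellTiter-Glo, 30 min at RT).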
HepG2 viability – counter-screen for TGF-b inhibitors: cytotoxicity in HepG2 cells; HepG2 CAGA-GFP viability, ATP luminescence, 18 h; 410,000 tested, 0.76% active; Potency, µM (doses to about 46.1 µM), inactives show at the top dose activity change, negative = cytotoxicity, usual class: cytotoxic; note: potency is the fitted concentration of half-maximal effect
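CellTiter-Glo luminescence gave cytotoxicity after 18 hours at 37 degrees C. The cells were HepG2 CAGA-GFP in 1% FBS DMEM, stimulated with 500 pg/mL TGF-beta after compound addition. %Activity was normalised to no-cell wells (complete cell-killing) and DMSO (no toxicity), and curves were fitted and classified.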
TDP1 block – inhibitors of human tyrosyl-DNA phosphodiesterase TDP1; 350,000 tested, 0.28% active; Potency, µM (highest dose often 130 µM), for inactives: at the highest dose activity change, negative = inhibition, usual class: inhibitors; recombinant TDP1, AlphaScreen DNA substrate cleavage; note: potency is the fitted concentration of half-maximal effect; % is set by controls: 0 for no effect and ±100 for the full control effect; nearly all actives have a fitted effect of over 40% in size
Target sequence (Q9NUW8 whole entry, looked up): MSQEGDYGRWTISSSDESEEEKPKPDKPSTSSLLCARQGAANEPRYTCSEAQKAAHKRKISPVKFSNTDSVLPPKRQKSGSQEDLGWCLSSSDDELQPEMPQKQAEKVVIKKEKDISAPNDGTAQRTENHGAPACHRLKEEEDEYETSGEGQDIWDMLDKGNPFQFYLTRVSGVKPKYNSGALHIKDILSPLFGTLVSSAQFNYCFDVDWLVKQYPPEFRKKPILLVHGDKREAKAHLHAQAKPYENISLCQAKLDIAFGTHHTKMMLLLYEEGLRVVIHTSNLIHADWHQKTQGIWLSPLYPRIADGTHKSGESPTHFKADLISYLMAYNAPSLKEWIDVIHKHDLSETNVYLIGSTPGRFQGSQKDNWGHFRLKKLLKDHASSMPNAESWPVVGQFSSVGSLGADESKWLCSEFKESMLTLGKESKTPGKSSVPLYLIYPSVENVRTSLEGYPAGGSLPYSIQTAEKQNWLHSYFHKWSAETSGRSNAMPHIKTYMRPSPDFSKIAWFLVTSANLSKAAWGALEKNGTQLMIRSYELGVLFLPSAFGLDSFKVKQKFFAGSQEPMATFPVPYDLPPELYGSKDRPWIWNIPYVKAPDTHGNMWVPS
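Signal: AlphaScreen proximity between streptavidin donor and anti-FITC acceptor beads on intact substrate. Reaction: Tdp1 1 nM, substrate 15 nM final, 5 min RT after 15 min compound preincubation.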
TDP1 cell CPT – DT40-hTDP1 cell growth loss with CPT | chicken DT40 Tdp1-/-;hTDP1 cells + 20 nM CPT, ATP luminescence, 48 h | Potency, µM (top dose mostly 46.2 µM), for the others: at the highest dose activity change, negative = growth inhibition, most hits filed as inhibitors | 420,000 tested, 12% active | AID 686979; note: potency is the fitted concentration of half-maximal effect; % is set by controls: 0 for no effect and ±100 for the full control effect; nearly all actives have a fitted effect of over 55% in size
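Chicken DT40 Tdp1-/- cells complemented with human TDP1, 400 cells/well, exposed to compounds plus 20 nM camptothecin for at least 48 h at 37 C; viability read as ATP content by CellTiter-Glo luminescence.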
IL1B secr inh – inflammasome signaling inhibition, IL-1 beta readout; activity change, % at 57.5 µM; 360,000 tested, 4.7% active; THP-1 LPS/ATP IL-1B secretion, AlphaLISA, 16 h; active compounds read low; AID 743279; in the data active = activity change below about -50%; inconclusive = mostly about -30% to -49%; note: % is set by controls: 0 for no effect and ±100 for the full control effect
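THP-1 cells pretreated 1 hr with compounds (up to 57.5 uM final), then stimulated with LPS (250 ng/mL final) plus ATP (1.25 mM final); secreted IL-1B measured by AlphaLISA after 16 hr, decreased signal indicating inhibition.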
TGFb inhibitor – inhibitors of TGF-b signaling; HepG2 CAGA-GFP TGF-b/SMAD3 reporter, GFP fluorescence, 18 h; TGF-beta stimulated, 500 pg/mL final; Potency, µM (doses to about 46.1 µM), for the others: at the top dose activity, negative = inhibition, usual class: inhibitors; 410,000 tested, 1.2% active; note: potency is the fitted concentration of half-maximal effect; % is set by controls: 0 for no effect and ±100 for the full control effect; nearly all actives have a fitted effect of over 65% in size
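HEPG2 CAGA-GFP cells (1000/well, DMEM with 1% FBS) were pre-incubated 2 h at 37 degrees C, given compound by pin tool, then stimulated with TGF-beta at 500 pg/mL final for 18 h before per-cell GFP fluorescence imaging.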
* = called active by the depositor; ? = inconclusive; nt = no result given; [ ] = remark or other dose. In the library only some 19% were active in any assay of this set; here they are far more common. Unless noted, calls come from the whole dose curve; as a rule, active = well fitted curve in the direction sought with a large enough effect; inconclusive = small, poorly fitted or top-dose-only effect, or another doubt; inactive = no such curve, though single readings can be large; an effect the other way counts as inactive or inconclusive.

SMILES	DT40 TDP1 no CPT	HepG2 viability	TDP1 block	TDP1 cell CPT	IL1B secr inh	TGFb inhibitor
CCOC(=O)C1CCCN(C(=O)c2cccc(NC(=O)c3nsc4ccccc34)c2)C1 (stereo not drawn)	20.6µM*	-6.1%	8.1%	20.6µM*	nt	11.9%
Cc1cccc(NC(=O)/C(C#N)=C/c2ccco2)c1	?	-22.2%	2.2%[12.3 µM]	?	nt	-3.6%
CC1=NN(c2cccc(C(=O)O)c2)C(=O)/C1=C\C=C\c1ccco1	?	-32.7%	-2.8%[56.1 µM]	?	-95.8*	?
CC(C)(C)N=C1NN=C(c2ccc(Cl)cc2)CS1	18.4µM*	-15.4%	nt	?	-1.0	?
Cc1ccc(CSc2ccc(S(=O)(=O)N3CCCC3)cn2)cc1	-23.8%	0.2%	-12.7%	-13.5%	-1.2	0.1%
CCN(CC)C(=O)CSc1nc2ccsc2c(=O)n1CCCC(=O)NCCc1ccc(S(N)(=O)=O)cc1	29.1µM*	-4.7%	6.9%	4.11µM*	-9.8	-3.4%
Cc1ccc(S(=O)(=O)c2nc(S(C)(=O)=O)sc2N2CCCCC2C)cc1 (stereo not drawn)	?	-6.0%	0.1%	?	-82.6*	-5.2%
O=C(NC(Cc1ccccc1)c1nc2ccccc2[nH]1)c1cccc([N+](=O)[O-])c1 (stereo not drawn)	?	-16.9%	-2.5%	20.6µM*	-15.5	-9.8%
O=C(CSCc1ccc(F)cc1)N1CCN(c2ccccc2F)CC1	25.9µM*	-12.7%	-10.4%	20.6µM*	nt	-3.5%
COCc1nnc(NC(=O)c2ccc(S(=O)(=O)N3CCCCCC3)cc2)o1	?	-38.8%	7.7%	-29.1%	15.4	-5.8%
COc1ccc(Cl)cc1Nc1nc(-c2sc(NC(=O)c3ccccc3)nc2C)cs1	nt	nt	7.5%	nt	nt	nt
Nc1cc(=O)[nH]c(SCc2ccccc2)n1	4.0%	-21.2%	nt	18.8%	5.8	-2.2%
COc1ccccc1CCC(=O)Nc1ncc(C)s1	?	-0.3%	nt	10.3µM*	0.0	10.8%
O=C(c1sc2cc(F)ccc2c1Cl)N1CCN(c2ccccc2)CC1	?	0.0%	0.0%	-6.5%	-60.1*	0.2%
N#C/C(=C\c1cc2c(cc1Br)OCO2)C(=O)NCC1CCCO1 (stereo not drawn)	?	-5.4%	4.2%	?	-77.5*	2.6%
CCc1nnc(NC(=O)c2ccc(S(=O)(=O)N3CCCc4ccccc43)cc2)o1	11.2µM*	4.1%	11.6%	?	56.5	-14.7%
O=C(Cn1c(=O)n(CCC(=O)N2CCc3ccccc3C2)c(=O)c2ccccc21)NCC1CCCO1 (stereo not drawn)	-16.9%	2.4%	2.3%	-5.4%	-7.3	13.5%
COc1ccc(NC(=O)N(C)C[C@H]2Oc3c(NC(=O)NC(C)C)cccc3C(=O)N([C@H](C)CO)C[C@@H]2C)cc1	1.2%	-2.1%	1.2%	2.2%	22.3	-1.8%
CN1C2CCC1CC(NS(=O)(=O)c1cccc(C(F)(F)F)c1)C2 (stereo not drawn)	5.6%	19.0%	1.3%	-7.5%	-75.8*	11.6%
CC(C)(C)c1ccccc1NC(=O)Nc1nc(C(N)c2ccccc2)cs1 (stereo not drawn)	?	-50.6%	nt	?	-16.2	?
COc1cccc2cc(C(=O)NCCc3c(C)[nH]c4ccc(F)cc34)c(=O)oc12	nt	-18.0%	4.5%	nt	nt	-0.9%
CCOc1ccc(OCC)c(NC(=O)CSc2nc3cccnc3n2C)c1	?	-2.1%	7.9%	?	13.5	2.8%
